# According to ChEMBL document CHEMBL3988442, “University of Dundee, Small-Polar-MMV Screening Library” (2021):
# Molecular target: T1, Methionyl-tRNA synthetase, putative (Leishmania donovani (strain BPK282A1)) (UniProt E9BF75)
# T1 sequence (whole entry): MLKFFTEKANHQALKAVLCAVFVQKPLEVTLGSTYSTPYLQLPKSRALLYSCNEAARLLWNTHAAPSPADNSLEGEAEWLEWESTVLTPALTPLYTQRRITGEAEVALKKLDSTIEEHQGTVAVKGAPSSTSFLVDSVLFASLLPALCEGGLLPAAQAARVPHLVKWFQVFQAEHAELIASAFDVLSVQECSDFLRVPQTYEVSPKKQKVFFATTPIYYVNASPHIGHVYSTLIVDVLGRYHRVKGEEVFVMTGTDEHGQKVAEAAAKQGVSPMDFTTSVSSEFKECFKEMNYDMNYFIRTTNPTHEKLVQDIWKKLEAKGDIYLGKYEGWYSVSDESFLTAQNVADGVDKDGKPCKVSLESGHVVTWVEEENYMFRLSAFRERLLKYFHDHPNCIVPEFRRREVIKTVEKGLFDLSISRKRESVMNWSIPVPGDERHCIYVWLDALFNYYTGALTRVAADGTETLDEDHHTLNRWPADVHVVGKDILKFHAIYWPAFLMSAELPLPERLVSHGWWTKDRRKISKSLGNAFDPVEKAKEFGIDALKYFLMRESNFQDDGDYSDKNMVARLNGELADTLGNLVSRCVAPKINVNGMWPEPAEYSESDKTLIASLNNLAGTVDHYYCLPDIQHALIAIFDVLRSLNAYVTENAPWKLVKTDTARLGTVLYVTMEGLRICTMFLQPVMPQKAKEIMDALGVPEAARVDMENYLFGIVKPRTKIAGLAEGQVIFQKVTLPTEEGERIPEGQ
# Experiment: Leishmania donovani Methionine tRNA synthetase (LdMetRS):v7. Dose response assay
# Type: functional
# Set-up: conc 80 nM, time 150 minutes
smiles,measurement,setting,value
Cc1cc(Br)sc1CNCCCNc1cc(=O)c2ccccc2[nH]1,PXC50,"BOTTOM 0.0, HILLSLOPE 1.706331743, MAX_EFFECT 106.0465116, TOP 103.2080248",6.25
same,PXC50,"BOTTOM 0.0, HILLSLOPE 2.906661209, MAX_EFFECT 104.1958042, TOP 102.1210588",6.14
Cc1sc2nc(CCN)nc(N(C)CCCC3CCCO3)c2c1C (stereo not given),PXC50,MAX_EFFECT 15.90909091,< 4
same,PXC50,MAX_EFFECT 18.36734694,< 4
Cc1nc(N2CCNC(=O)C2)c2c(CC(C)C)csc2n1,PXC50,MAX_EFFECT 4.371584699,< 4
same,PXC50,MAX_EFFECT 6.951871658,< 4
CS(=O)(=O)N1CCN(c2cnc3ncc(C(=O)NC4CCCC4)cn23)CC1,PXC50,MAX_EFFECT 3.624733475,< 4
same,PXC50,MAX_EFFECT 4.761904762,< 4
CS(=O)(=O)N1CCN(c2ccc3ccc(C(=O)NCc4ccccc4)cn23)CC1,PXC50,"BOTTOM 9.61795032, HILLSLOPE 2.1052237, MAX_EFFECT 58.50091408, TOP 60.20064035",4.73
same,PXC50,"BOTTOM -0.0629, HILLSLOPE 2.117070317, MAX_EFFECT 53.11004785, TOP 51.4182088",5.1
Cc1ccc(-c2cc(C(F)(F)F)nc(NCCCN(C)C)n2)cc1,PXC50,MAX_EFFECT 7.446808511,< 4
same,PXC50,MAX_EFFECT 8.808290155,< 4
Nc1noc2ccc(-c3cnc4ccc(NC5CCOCC5)nn34)cc12,PXC50,MAX_EFFECT 17.30279898,< 4
same,PXC50,MAX_EFFECT 20.1754386,< 4
Cc1nc(N(Cc2ccncc2)CC2CCCO2)c2ccsc2n1 (stereo not given),PXC50,MAX_EFFECT 13.31592689,< 4
same,PXC50,MAX_EFFECT 17.75456919,< 4
Cc1nc(N2CCN(C(=O)C3CC3)CC2)c2c3c(sc2n1)CC(C)CC3 (stereo not given),PXC50,MAX_EFFECT 43.2160804,< 4
same,PXC50,MAX_EFFECT 47.91154791,< 4
Cc1nn(C)cc1-c1cc(C(F)(F)F)nc(NC2CCCCC2)n1,PXC50,MAX_EFFECT 7.049608355,< 4
same,PXC50,MAX_EFFECT 12.01044386,< 4
CS(=O)(=O)N1CCN(c2ccc3ccc(C(=O)NCCc4ccccc4)cn23)CC1,PXC50,"BOTTOM 2.353808238, HILLSLOPE 2.745183605, MAX_EFFECT 51.67464115, TOP 50.17202443",5.02
same,PXC50,"BOTTOM 6.057044372, HILLSLOPE 2.135645997, MAX_EFFECT 57.03839122, TOP 56.72145826",4.82
CC(C)C[C@H](N)COc1ccc(Cl)cc1-c1ccno1,PXC50,MAX_EFFECT 6.832298137,< 4
same,PXC50,MAX_EFFECT 8.742004264,< 4
Cc1ccc(N2CCC3(CN(Cc4ccncc4)CCC3(F)F)C2)nn1 (stereo not given),PXC50,MAX_EFFECT 9.977324263,< 4
same,PXC50,MAX_EFFECT 11.58878505,< 4
CCc1nc(NCCCN(C)C)c2c3c(sc2n1)CCC3,PXC50,MAX_EFFECT 11.05527638,< 4
same,PXC50,MAX_EFFECT 11.54791155,< 4
CCOC(=O)N1CCN(c2nc(C)nc3scc(-c4cccs4)c23)CC1,PXC50,MAX_EFFECT 28.24427481,< 4
same,PXC50,MAX_EFFECT 28.46347607,< 4
Cc1nc(NCCCS(N)(=O)=O)c2c(-c3cccs3)csc2n1,PXC50,MAX_EFFECT 6.297229219,< 4
same,PXC50,MAX_EFFECT 6.870229008,< 4
CC(C)C[C@H](N)C(=O)Nc1cccnc1Oc1ccc(Cl)cc1,PXC50,MAX_EFFECT 2.186878728,< 4
same,PXC50,MAX_EFFECT 7.568807339,< 4
COc1ccc(-c2cc(C(F)(F)F)nc(N3CCCCC3)n2)cc1OC,PXC50,MAX_EFFECT 2.702702703,< 4
same,PXC50,MAX_EFFECT 3.015075377,< 4
Cc1sc2nc(CCN)nc(N3CCC(N4CCCC4)CC3)c2c1C,PXC50,MAX_EFFECT 14.62140992,< 4
same,PXC50,MAX_EFFECT 16.44908616,< 4
Cn1ccnc1CN1CCC(F)(F)C2(CCN(c3cccnc3)C2)C1 (stereo not given),PXC50,MAX_EFFECT 9.719626168,< 4
same,PXC50,MAX_EFFECT 11.33786848,< 4
N[C@H]1CCOc2c(Cl)cc(Cl)cc21,PXC50,MAX_EFFECT 2.517162471,< 2.7
same,PXC50,MAX_EFFECT 3.676470588,< 2.7
OC1CCc2cc(Cl)cc(Cl)c21 (stereo not given),PXC50,MAX_EFFECT 6.26349892,< 3
same,PXC50,MAX_EFFECT 9.69581749,< 3
CCOC(=O)N1CCN(c2nc(C)nc3sc4c(c23)CCCC4)CC1,PXC50,MAX_EFFECT 14.58333333,< 4
same,PXC50,MAX_EFFECT 16.22807018,< 4
Cc1sc2nc(C(F)(F)F)nc(N3CCCN(C)CC3)c2c1C,PXC50,MAX_EFFECT 3.916449086,< 4
same,PXC50,MAX_EFFECT 8.877284595,< 4
Cc1sc2nc(C(F)(F)F)nc(N3CCC(NS(C)(=O)=O)CC3)c2c1C,PXC50,MAX_EFFECT 0.0,< 4
same,PXC50,MAX_EFFECT 1.305483029,< 4
CS(=O)(=O)N1CCN(c2ccc3ccc(C(=O)N4CCCC4)cn23)CC1,PXC50,"BOTTOM 0.156945579, HILLSLOPE 1.857683392, MAX_EFFECT 58.30188679, TOP 61.51792395",4.86
same,PXC50,"BOTTOM 4.583304472, HILLSLOPE 3.359740299, MAX_EFFECT 56.16438356, TOP 53.05051886",4.95
CN(C)C(=O)C1CCN(c2cncc(-n3cccn3)n2)CC1,PXC50,MAX_EFFECT 5.700712589,< 4
same,PXC50,MAX_EFFECT 11.44366197,< 4
Nc1nc(CSc2ccccn2)nc2sc3c(c12)CCCC3,PXC50,MAX_EFFECT 37.33333333,< 4
same,PXC50,MAX_EFFECT 37.56613757,< 4
CCc1cc2c(NCc3ccccn3)nc(C)nc2s1,PXC50,MAX_EFFECT 3.194103194,< 4
same,PXC50,MAX_EFFECT 6.030150754,< 4
Cc1sc2nc(CN3CCOCC3)nc(NS(C)(=O)=O)c2c1C,PXC50,MAX_EFFECT 10.38251366,< 4
same,PXC50,MAX_EFFECT 12.29946524,< 4
